Experimental data as given in PubChem BioAssay (NCI).
The panel holds about 79,000 compounds, 15% with a hit somewhere; the sample as a whole holds those more often. Active and inactive are the calls of the source. Rule as the data show it: active = growth inhibition above about 70%; inactive = the rest.

How the values were obtained:
[1] = NCI Yeast Anticancer Drug Screen. Data for the rad50 strain (AID 155);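 also: 0% = growth of vehicle-only cultures of the same strain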; conditions: S. cerevisiae rad50 strain growth inhibition, hits give high values
How it was run: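 Yeast carrying a defined DNA repair defect were exposed to test compounds, and growth was compared with vehicle-treated controls to give percent inhibition.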

[2] = NCI Yeast Anticancer Drug Screen. Data for the mec2-1 strain (AID 157); conditions: S. cerevisiae mec2-1 strain, hits give high values
How it was run: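 Cells of the genetically defined mec2-1 yeast strain are incubated with test compound. Inhibition of growth is calculated against vehicle-treated controls.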

[3] = NCI Yeast Anticancer Drug Screen. Data for the sgs1 mgt1 strain (AID 161);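 also: 0% = growth of cultures given vehicle only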; conditions: S. cerevisiae sgs1 mgt1 strain, hits give high values
How it was run: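 Genetically altered yeast, compound exposure, growth inhibition relative to vehicle.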

[4] = NCI Yeast Anticancer Drug Screen. Data for the cln2 rad14 strain (AID 165);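 also: 0% = growth equal to vehicle treated cultures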; conditions: S. cerevisiae cln2 rad14 strain, hits give high values
How it was run: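 The screen exposed genetically defined yeast (cln2 rad14) to test compounds and scored growth inhibition relative to vehicle-treated controls.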

[5] = NCI Yeast Anticancer Drug Screen. Data for the bub3 strain (AID 167); conditions: S. cerevisiae bub3 mutant strain, hits give high values
How it was run: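 Compounds were applied to a genetically altered yeast strain carrying a cell-cycle control defect. Growth inhibition was scored against vehicle-treated controls.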

[6] = NCI Yeast Anticancer Drug Screen. Data for the mlh1 rad18 strain (AID 175); conditions: S. cerevisiae mlh1 rad18 strain growth inhibition, hits give high values
How it was run: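 Compound-treated yeast growth, normalised to vehicle controls. Strain bears defined DNA repair mutations.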

[7] = at 5.0 µM (retest, dose inferred, filed as 0.5)
[8] = at 50.0 µM (retest, dose inferred, filed as 5.0)

Measured: growth inhibition

CCN(CC)CCOC(=O)C1C(c2ccccc2)C1(c1ccccc1)c1ccccc1 (configuration not stated)
inactive: [1]; [7] 1% | [2]; [7] 4% | [2]; [8] 63% | [2]; at 50.0 µM 62.8% | [3]; [7] 8% | [4]; [7] 3% | [4]; [8] 60% | [5]; [7] 8% | [6]; [7] 5%
active: [1]; [8] 77% | [1]; at 50.0 µM 73% | [3]; [8] 97% | [3]; at 50.0 µM 88.7% | [4]; at 50.0 µM 77.3% | [5]; [8] 85% | [5]; at 50.0 µM 75.2% | [6]; [8] 96% | [6]; at 50.0 µM 92.8%

O=[N+]([O-])C1C(c2ccccc2)CC=CC1N1CCCC1 (configuration not stated)
active: [1]; [8] 97% | [1]; at 50.0 µM 98.5% | [2]; [8] 95% | [2]; at 50.0 µM 98% | [3]; [8] 97% | [3]; at 50.0 µM 98% | [4]; [8] 85% | [4]; at 50.0 µM 93.9% | [5]; [8] 95% | [5]; at 50.0 µM 97.3% | [6]; [8] 98% | [6]; at 50.0 µM 98.2%
inactive: [1]; [7] 2% | [2]; [7] 15% | [3]; [7] 17% | [4]; [7] -2% | [5]; [7] -3% | [6]; [7] 7%

COc1ccc(OC)c(N=Nc2c(C)[nH]n(C(N)=S)c2=O)c1
inactive: [1]; [7] -6% | [1]; [8] 47% | [2]; [7] -3% | [2]; [8] 34% | [2]; at 50.0 µM 19% | [3]; [7] 7% | [3]; [8] 34% | [4]; [7] -2% | [4]; [8] 27% | [4]; at 50.0 µM 10.6% | [5]; [7] -14% | [5]; [8] 26% | [5]; at 50.0 µM 42.1% | [6]; [7] 11% | [6]; [8] 25% | [6]; at 50.0 µM 66.7%
active: [1]; at 50.0 µM 79.3% | [3]; at 50.0 µM 80.7%

O=C1c2ccccc2-c2ccccc2C(=O)C1(Br)Br
inactive: [1]; [7] -5% | [1]; [8] 8% | [2]; [7] -1% | [2]; [8] -5% | [3]; [7] 3% | [3]; [8] -11% | [4]; [7] -8% | [4]; [8] -4% | [4]; at 50.0 µM 47.3% | [5]; [7] -7% | [5]; [8] -18% | [5]; at 50.0 µM 66.7% | [6]; [7] 0% | [6]; [8] -7%
active: [1]; at 50.0 µM 89.8% | [2]; at 50.0 µM 91.1% | [3]; at 50.0 µM 88.3% | [6]; at 50.0 µM 96.4%

O=C1C=CC(=O)C(Sc2ccccc2)=C1
inactive: [1]; [7] -3% | [2]; [7] 7% | [3]; [7] -4% | [4]; [7] -14% | [5]; [7] -10% | [6]; [7] 24%
active: [1]; [8] 98% | [1]; at 50.0 µM 96.8% | [2]; [8] 99% | [2]; at 50.0 µM 98.9% | [3]; [8] 98% | [3]; at 50.0 µM 89.5% | [4]; [8] 93% | [4]; at 50.0 µM 93.3% | [5]; [8] 99% | [5]; at 50.0 µM 94.1% | [6]; [8] 98% | [6]; at 50.0 µM 95.3%

c1coc(C2=Nc3cccc4cccc(c34)N2)c1
active: [1]; [8] 84% | [3]; [8] 81% | [3]; at 50.0 µM 76.7% | [5]; [8] 94% | [6]; [8] 96%
inactive: [1]; [7] 6% | [1]; at 50.0 µM 50.5% | [2]; [7] 5% | [2]; [8] 62% | [2]; at 50.0 µM 10.3% | [3]; [7] 36% | [4]; [7] 4% | [4]; [8] 65% | [4]; at 50.0 µM 32.5% | [5]; [7] 5% | [5]; at 50.0 µM 36.4% | [6]; [7] -13% | [6]; at 50.0 µM 54.6%

CC1=CC2C(O)(CC(CO)=CC3C4C(C)(C)C4(OC(=O)c4ccccc4)C(OC(=O)c4ccccc4)C(C)C32O)C1=O (configuration not stated)
active: [1]; [7] 95% | [1]; [8] 96% | [1]; at 50.0 µM 90.3% | [2]; [7] 96% | [2]; [8] 98% | [2]; at 50.0 µM 91.7% | [3]; [7] 96% | [3]; [8] 97% | [3]; at 50.0 µM 92% | [4]; [7] 73% | [4]; [8] 97% | [4]; at 50.0 µM 88.3% | [5]; [7] 95% | [5]; [8] 96% | [5]; at 50.0 µM 89.2% | [6]; [7] 97% | [6]; [8] 97% | [6]; at 50.0 µM 88.6%

CN(C)CCCNc1ccc2c(=O)n(CCN(C)C)c(=O)n3c4ccccc4c(=O)c1c23
active: [1]; at 50.0 µM 71.7%
inactive: [1]; [7] 42% | [1]; [8] 69% | [2]; [7] 29% | [2]; [8] 33% | [2]; at 50.0 µM 55% | [3]; [7] 28% | [3]; [8] 18% | [3]; at 50.0 µM 26.2% | [4]; [7] 40% | [4]; [8] 24% | [4]; at 50.0 µM 58.6% | [5]; [7] 61% | [5]; [8] 37% | [5]; at 50.0 µM 40.9% | [6]; [7] 55% | [6]; [8] 61% | [6]; at 50.0 µM 25.4%

CCOC(=O)C(C(=O)OCC)C(=O)c1ccccc1C(=O)c1ccccc1
active: [6]; at 50.0 µM 80.6%
inactive: [1]; [7] -12% | [1]; [8] 44% | [1]; at 50.0 µM 60.8% | [2]; [7] -17% | [2]; [8] 23% | [2]; at 50.0 µM 34% | [3]; [7] -9% | [3]; [8] 55% | [3]; at 50.0 µM 56.9% | [4]; [7] -2% | [4]; [8] 2% | [4]; at 50.0 µM 14.8% | [5]; [7] -3% | [5]; [8] 32% | [5]; at 50.0 µM 51.5% | [6]; [7] 1% | [6]; [8] 59%
